These results are taken from PubChem BioAssay (EPA / NIEHS).

SMILES strings stand for the structures. Values joined by “and” are separate entries in the source; they are usually repeats but may differ in a detail not shown here. Equal entries are not always repeated. Records with an inconclusive call do not appear. Some compounds were tested as several samples or in several runs, with calls that do not always agree. Active and inactive are the calls of the source. The calls were made as follows: active = hit-call score of the fitted dose curve at least 0.9, where 1 is the maximum; inconclusive = response in the unintended direction; inactive = score below 0.9.

The assay is described as follows: TOX21_p53_BLA_p3_viability: Viability Assessment in the Tox21 HCT-116 p53 Agonism Beta-lactamase Assay, Phase 3 (AID 2283593).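 Also: cells exposed to compound for 16 h before reading.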 An outline of the steps:
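HCT-116 cells (4000/well) rested 5 h at 37C, then got DMSO compounds by pin tool (217-fold dilution) for 16 h at 37C, 5% CO2. After the bla read, CellTiter-Glo was added and luminescence read at 30 min, room temperature.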
`ClCCOCCCl`: the compound was classed as inactive.
Usually AC50 stands for the concentration giving half of the maximal activity seen. Regarding `Clc1ccc(C(c2ccc(Cl)cc2)C(Cl)(Cl)Cl)cc1`, the AC50 was 77.1 µM (active) and 30.7 µM (active); the compound was called inactive.
In the case of `[As]#[In]`, the call was inactive.
The same measure, in the same setting: for `O=Cc1ccco1` the value was “inactive”.
On to `Nc1cc(Cl)cc(C(=O)O)c1Cl`, for which the compound was called inactive.
`Nc1ccc(Oc2ccc(N)cc2)cc1`: the outcome was inactive.
Turning to `O=C1CCCO1`, the call was inactive.
On the same count and under the same terms, for `CC(C)N(Cc1ccccc1)C(=O)C(C)(C)C` the value was “inactive”; for `COC(=O)c1ccccc1N`, “inactive”.
As to `Clc1ccc(C(c2ccc(Cl)cc2)C(Cl)Cl)cc1`, the half-maximal activity concentration (AC50) is 79.1 µM (active) and 50.6 µM (active).
For `c1ccc2c(c1)-c1cccc3cccc-2c13`, the compound was classed as inactive.
For the compound `C1=Cc2cccc3cccc1c23`, the compound was classed as inactive.
On the same count and under the same terms, for `c1ccc2c(c1)oc1ccccc12` the value was “inactive”.
`CCC[CH2][Sn]([Cl])([CH2]CCC)[CH2]CCC`: the AC50 is 921 nM (active) and 958 nM (active).
As to `CC(C)(O)c1cnn2c(-c3ccc(F)c(-c4c(F)cccc4C#N)c3)cnc2n1`, the call was inactive.
For `CCCCC(CC)COC(=O)c1ccc(C(=O)OCC(CC)CCCC)c(C(=O)OCC(CC)CCCC)c1` (stereo not drawn), the outcome was inactive.
Still for that read-out and setting: for `CN(C)C(=O)Nc1ccc(Cl)cc1` the value was “inactive”; for `Nc1ccc([N+](=O)[O-])cc1`, “inactive”; for `CC(O)CCO` (stereo not drawn), “inactive”.
Take `Oc1ccc2ccc3cccc4ccc1c2c34`: the outcome was inactive.
The same measure, in the same setting: next, `CCCCCCCCCCCCCN1CC(C)OC(C)C1` (stereo not drawn): “inactive”.
On to `C[N+](C)(C)CC1CO1` (stereo not drawn), for which the compound was called inactive.
